High-throughput results from PubChem.
This is a sample that favours compounds with a hit; in the whole collection about 5.3% have one here.
ALOX12 inhib: inhibitors of human 12-lipoxygenase (ALOX12) | purified 12-hLO, xylenol orange hydroperoxide absorbance | Potency, µM (titrated, usually from 57.1 µM), without a hit: top-dose activity change, negative = inhibition, usual class: inhibitors | 0.12% of 150,000 active | P18054; also: potency is read from the fitted curve at half-maximal effect; nearly all actives have a fitted effect of over 55% in size
Target sequence (P18054 whole entry, looked up): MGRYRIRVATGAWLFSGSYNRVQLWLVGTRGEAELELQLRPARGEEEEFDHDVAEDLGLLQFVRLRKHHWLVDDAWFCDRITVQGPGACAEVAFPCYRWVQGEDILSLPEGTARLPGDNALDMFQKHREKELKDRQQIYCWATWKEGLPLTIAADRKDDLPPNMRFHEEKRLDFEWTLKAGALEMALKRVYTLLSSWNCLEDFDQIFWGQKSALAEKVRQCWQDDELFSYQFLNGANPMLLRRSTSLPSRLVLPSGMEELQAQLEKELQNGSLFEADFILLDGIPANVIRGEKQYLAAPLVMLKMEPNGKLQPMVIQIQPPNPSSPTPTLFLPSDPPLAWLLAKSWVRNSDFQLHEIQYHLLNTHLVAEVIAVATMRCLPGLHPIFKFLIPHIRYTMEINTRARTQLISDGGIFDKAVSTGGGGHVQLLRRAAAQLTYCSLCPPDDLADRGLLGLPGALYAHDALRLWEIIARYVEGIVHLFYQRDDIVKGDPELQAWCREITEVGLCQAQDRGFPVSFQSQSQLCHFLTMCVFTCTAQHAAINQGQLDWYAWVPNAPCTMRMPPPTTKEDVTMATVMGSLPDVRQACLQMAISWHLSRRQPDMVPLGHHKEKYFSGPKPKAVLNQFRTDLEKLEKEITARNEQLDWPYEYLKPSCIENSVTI
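150 nM 12hLO, 25 mM Hepes pH 7.0 + 0.01% Triton X-100; cpd preinc 15 min RT; 40 uM arachidonic acid, 30 min RT; Fe-XO 30 min; A573/A405 ratio as read-out.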
IMPase Li cell: cell-permeable IMPase inhibitors with lithium potentiation | CHO-M1 cells, IP1 TR-FRET (IP-One), carbachol + lithium | Potency, µM (highest dose often 59.4 µM), for inactives: top-dose activity, negative = IMPase inhibition, most hits filed as inhibitors | 0.35% of 210,000 active | AID 1457;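 also: IP1 builds up when IMPase is blocked and the TR-FRET signal falls; potency is read from the fitted curve at half-maximal effect; plate controls were basal vehicle for no effect and high inhibitor control for full effect; nearly all actives have a fitted effect of over 50% in size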
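IP1 accumulation measured by competitive TR-FRET in lysed CHO-M1 cells after 30 min compound exposure at 37C, with a small lithium addition to potentiate weak responses. Hill-equation AC50 from ratio and donor-channel data.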
IMPase cell inh: cell-permeable inhibitors of inositol monophosphatase (IMPase); CHO-M1 cells, IP1 accumulation, HTRF TR-FRET ratio; inhibition (IP1 accumulation), % at 46.1 µM; 120,000 tested, under 10 active; AID 901; active = well fitted curve in the direction sought with a large enough effect in the signal ratio, not every such curve was filed as active; inconclusive = small, poorly fitted or top-dose-only effect, or a change in a side signal; inactive = no such curve, though single readings can be large or run the other way; the % refers to the signal ratio;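 also: cells stimulated with carbachol in lithium chloride buffer; plate controls were DMSO basal wells for no effect and reference inhibitor wells for full effect; higher means more IMPase inhibition seen as more IP1 and lower FRET ratio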
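Cellular IMPase inhibition is scored as a rise in cytosolic IP1, detected by competitive TR-FRET between d2-labelled IP1 and a europium anti-IP1 antibody. M1-expressing CHO cells were stimulated with carbachol for 30 min at 37C, with lithium (50 mM LiCl) present in the buffer.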
HPGD inh: HPGD (human) dehydrogenase inhibition | P15428 | purified HPGD, NADH fluorescence kinetic, PGE2 substrate | Potency, µM, for inactives: at the top dose activity change, negative = inhibition, usual class: inhibitors | 4.3% of 150,000 active; active = well fitted inhibition curve with a large enough effect, not every such curve was filed as active; inconclusive = small, poorly fitted or top-dose-only effect, or another doubt; inactive = no such curve, though single readings can be large or run the other way; also: potency is read from the fitted curve at half-maximal effect
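20 nM HPGD preincubated 15 min at room temperature with compound in 50 mM Tris-HCl pH 8, 0.01% Tween 20. Started with 1 mM NAD+ and 30 uM prostaglandin E2; NADH fluorescence (360/450 nm) read 5 times over 30-s intervals, last minus first.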
PNC assembly inh: inhibitors of perinucleolar compartment assembly; PC3M PTB-GFP, PNC prevalence imaging, 16 h; stronger effect = lower value; activity change (PNC), negative = inhibition, % at 10 µM; 3.1% of 140,000 active; AID 2417;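 active = readout at or below -70, meaning at least 70% loss of cells showing the perinucleolar compartment, a nuclear body marking cancer cells; inconclusive = readout between -30 and a set limit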;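 also: plate controls were DMSO wells for no effect and camptothecin positive control wells for full effect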
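PC3M cells stably expressing PTB-GFP, 750–1000 cells/well, treated 16 h at 37 °C with compound (23 nl of library stock), in duplicate. After paraformaldehyde fixation and Hoechst stain, imaged at 20x; PNC prevalence scored by image analysis.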
ALOX15B inhib: inhibitors of human 15-lipoxygenase 2 (ALOX15B); Potency, µM (series often up to 57.1 µM), for the others: top-dose activity change, negative = inhibition, hits mostly inhibitors; purified 15hLO-2, xylenol orange hydroperoxide absorbance; 0.56% of 110,000 active; also: potency is read from the fitted curve at half-maximal effect; nearly all actives have a fitted effect of over 60% in size
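Enzyme 50 nM, AA 45 uM, 25 mM Hepes pH 7.5 + 0.01% Triton X-100; cpd preinc 15 min RT, rxn 90 min RT; stop/detect with 200 uM XO + 300 uM Fe(II) in 50 mM H2SO4, 30 min; A573/A405.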
Active calls of the source: *; u = inconclusive; x = no result shown; [ ] = another dose, or the depositor's remark. Unless noted, calls follow the shape of the dose curve; as a rule, active = well fitted curve in the direction sought with a large enough effect; inconclusive = small, poorly fitted or top-dose-only effect, or another doubt; inactive = no such curve, though single readings can be large; an effect the other way counts as inactive or inconclusive. Unless noted, % is scaled to controls: 0 for no effect and ±100 for the full control effect.

SMILES	ALOX12 inhib	IMPase Li cell	IMPase cell inh	HPGD inh	PNC assembly inh	ALOX15B inhib
COC(=O)C1=C(C(=O)OC)[C@@H]2N(Cc3ccccc3)c3ccccc3[C@@]23C[C@@H](C(=O)OC)N(C(=O)c2ccco2)C3=N1	-2%[11.4 µM]	1%	x	-10%	x	x
O=C(Nc1ccc2c(c1)OCO2)C1CCCN1C(=O)Nc1ccccc1F (stereo not drawn)	-3%	12%[38.3 µM]	-3	-11%	-84*	3%
O=C1c2ccccc2C(=O)C1(O)O	u	2%	x	-7%	x	25µM*
Cc1noc(C)c1COC(=O)c1ccc2c(c1)S(=O)(=O)c1ccccc1C2=O	-3%	-12%[38.3 µM]	-2	28µM*	u	-13%
Cc1ccccc1-n1c(-c2ccco2)n[nH]c1=S	0%	-10%	x	u	-114*	x
O=C(O)c1n[nH]c2c1CCCCC2	-25%	8%[38.3 µM]	-7	-3%	-89*	-13%
CCN(CC)c1ccc(NC(=O)c2cccc(OC)c2)c(C)c1	3%	29%[38.3 µM]	6	-6%	u	5%
O=C(c1ccc(C(F)(F)F)cc1)N1CCCCC1	3%	25%[38.3 µM]	u	2.8µM*	43	4%
Cc1ccnc(SCc2cc(=O)c(OC(=O)c3ccc(Br)o3)co2)n1	-6%	-4%	-10	3%	-83*	x
Nc1c(C(=O)NC2CC2)sc2nc3c(c(-c4ccco4)c12)CC/C3=C/c1ccco1	-22%	4%	x	16µM*	4	x
Cc1cc(C)nc(SCC(=O)Nc2ncc(Cc3ccc(Cl)c(Cl)c3)s2)n1	3%	6%	x	-5%	-113*	x
CC(=O)OC1CC2C(C)(C)C(=O)CC[C@]2(C)C2CC[C@]3(C)C(=CC(=O)OC3c3ccoc3)[C@]12C (stereo partly drawn)	-1%	-6%	x	1%	x	-5%
COc1cc(OC)cc(C(=O)Nc2nc3ccc(S(C)(=O)=O)cc3s2)c1	x	18%	x	x	x	x
CCOC(=O)c1noc(C)c1C(=O)Nc1nc(C)cc(C)n1	x	6%	x	x	x	x
CSc1ccc(Cl)c(C(=O)NC2CCCC2)c1	-2%	8%[38.3 µM]	3	16µM*	20	2%
Cc1ccccc1OCCC(=O)OCC(=O)Nc1cc(S(=O)(=O)N2CCOCC2)ccc1Cl	x	10%	x	x	x	x
CC(C)OC(=O)Nc1ccc(Oc2c(F)c(F)c(F)c(F)c2F)cc1	-6%	10%[38.3 µM]	4	-8%	18	-8%
COc1ccc(C(=O)NCc2ccccc2OC)cc1	-1%	-5%	-5	-16%	184	x
O=C(CN1C(=O)C2(OCCO2)c2ccccc21)c1ccc(Br)cc1	-25%	x	5	x	u	-4%
COC(=O)c1ccccc1NC(=S)NC(NC(=O)COc1ccccc1)C(Cl)(Cl)Cl (stereo not drawn)	3%	8%[38.3 µM]	7	22µM*	68	-9%
O=[N+]([O-])c1cccc(C(=S)N2CCN(c3ccccc3)CC2)c1	2%	12%	x	22µM*	39	x
CCS(=O)CCSc1nc2ccccc2s1 (stereo not drawn)	-2%	-8%[38.3 µM]	-1	16µM*	97	-9%
Cc1cc(C)nc(/N=C(/NC(=O)Nc2ccc(Cl)c(Cl)c2)Nc2ccccc2)n1	-1%	-4%	2	-6%	11	x
C=CCNC(=O)CC(C)C(CCCCC)C(=O)O (stereo not drawn)	-3%	5%[38.3 µM]	1	-4%	26	-2%
N#Cc1cnn(-c2cccc(Cl)c2)c1N	x	1%	x	x	x	x
SMILES	ALOX12 inhib	IMPase Li cell	IMPase cell inh	HPGD inh	PNC assembly inh	ALOX15B inhib
On1c2c(c3c4nonc4ccc31)CCCC2	u	9%	-2	16µM*	u	x
O=C(O)CCc1ccc(-c2cccs2)o1	-15%	22%[38.3 µM]	5	22µM*	-14	-8%
COc1ccc(C/C(N)=N/n2cnnc2)cc1Cl	-2%	25%[38.3 µM]	-1	-13%	14	10%
COc1ccccc1CNC(=O)CSc1nc(N)c(C#N)c(-c2cccs2)c1C#N	-7%	3.5µM*	-1	u	71	-10%
N#Cc1cccc(NC(=O)N2CCCC3(CCN(C(=O)c4cc(C(F)(F)F)cc(C(F)(F)F)c4)CC3)C2)c1	-1%	4%	x	-9%	x	22%
CCCCCc1nc2sc3c(c2c(=O)n1NC(=O)c1ccc([N+](=O)[O-])cc1)CC(C)(C)OC3	-6%	14%	2	-10%	u	x
